Assay outcomes deposited in PubChem by several laboratories.
MEKK2 mut-MEK5 = signal of MEK5 binding to mutant human MEKK2 PB1 domain; bead flow cytometry, Alexa488-MEK5 binding to MEKK2 mutant; percent response, % at 10 µM; hit rate 0.35% among 290,000; in the data active = percent response above about 24%, passing the limit was not always enough
MEKK2 WT-MEK5 = raises or lowers MEK5 binding to wildtype human MEKK2 PB1 domain; Q9Y2U5; bead flow cytometry, Alexa488-MEK5 binding to MEKK2 WT; actives lie on both sides; binding response (% of control), % at 10 µM; hit rate 1.1% among 290,000; AID 1531; in the data active = binding response below about 67% or above about 130%; inconclusive = no clear call, values can overlap the other calls; inactive = in between
dFosB activator = enhances mouse delta FosB homodimer DNA binding. P13346. purified delta FosB, TAMRA-CDK5 oligo fluorescence polarization; percent of positive-control signal above neutral wells. activation, % at 25 µM. hit rate 0.99% among 340,000. AID 493131;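 active = mean activation above about 17%, with every replicate also reaching it, limit read from the data, passing the limit was not always enough; inconclusive = only one of the two conditions met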
Target sequence (P13346 whole entry, looked up): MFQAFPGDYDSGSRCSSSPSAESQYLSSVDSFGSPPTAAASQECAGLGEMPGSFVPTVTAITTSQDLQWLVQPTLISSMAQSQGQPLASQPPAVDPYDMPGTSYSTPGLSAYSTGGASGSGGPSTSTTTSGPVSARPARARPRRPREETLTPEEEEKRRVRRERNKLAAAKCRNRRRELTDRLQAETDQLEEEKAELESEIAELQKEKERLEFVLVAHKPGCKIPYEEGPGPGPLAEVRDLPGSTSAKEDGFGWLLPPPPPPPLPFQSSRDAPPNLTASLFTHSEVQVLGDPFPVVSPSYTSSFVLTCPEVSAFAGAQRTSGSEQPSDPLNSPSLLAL
DNA FID counter = displaces DNA intercalator in HCV helicase counter-screen; DNA fluorescent intercalator displacement, fluorescence; inhibition, % at 7.9 µM; hit rate 0.17% among 290,000; AID 1845; in the data active = inhibition above about 37%;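 note: 0% = vehicle and 100% = reference compound; higher means more ethidium bromide displaced from hairpin DNA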
MEKK3 PB1 HTS = MEKK3-MEK5 PB1 interaction, increase or decrease; Q99759; bead-based flow cytometry, Alexa488-MEK5 binding to MEKK3; actives lie on both sides; 0 = blocked by unlabeled MEK5, 100 = vehicle; binding response (% of control), % at 10 µM; hit rate 1.4% among 290,000; AID 1529;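 active = binding response more than 3 SD above or below the average of its plate-row segment, actives on both sides; inconclusive = wells at one plate position flagged as instrument error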;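 note: Alexa488 bead fluorescence after subtracting the streptavidin-only scavenger bead signal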
MEKK2wt confirm = raises or lowers MEK5 binding to wildtype human MEKK2, retest; AID 1892; shares compounds with MEKK3 PB1 HTS; binding response (% of control), % at 10 µM; bead flow cytometry, Alexa488-MEK5 binding to MEKK2 WT; actives lie on both sides; hit rate 2.4% among 5,900; in the data active = binding response below about 16% or above about 210%; inactive = in between
MEKK2mut-MEK5 = signal of MEK5 binding to mutant human MEKK2, retest | hit rate 2% among 5,900 | percent response, % at 10 µM | bead flow cytometry, Alexa488-MEK5 binding to MEKK2 mutant | shares compounds with MEKK3 PB1 HTS; in the data active = percent response mostly above about 71%, no sharp cut-off; inactive = mostly below about 38%;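 note: higher means compound restores mutant binding toward wildtype level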
MEKK3-MEK5 inh = MEKK3-MEK5 PB1 inhibition, single concentration confirmation; shares compounds with MEKK3 PB1 HTS; bead flow cytometry, Alexa488-MEK5 binding to MEKK3; hits give low values; binding response (% of control), % at 10 µM; hit rate 1.8% among 5,900; AID 1894;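 active = binding response below 72% of control, or above a set upper limit, though filed actives all read lower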;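 note: 100% = DMSO only wells and 0% = binding blocked by excess unlabeled MEK5; lower values mean stronger disruption of MEK5 binding to MEKK3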
Active calls of the source: *; ? = inconclusive; . = no result given; [ ] = remark or other dose. Compounds with a hit are over-represented: about 2.9% of the library has one in this group of screens.

SMILES | MEKK2 mut-MEK5 | MEKK2 WT-MEK5 | dFosB activator | DNA FID counter | MEKK3 PB1 HTS | MEKK2wt confirm | MEKK2mut-MEK5 | MEKK3-MEK5 inh
CCC1Oc2ccc(C)cc2N(CC(=O)NCCN2CCCCCC2)C1=O (stereo unspecified) | 22 | 137* | -3 | 7 | 107 | 115 | 6 | 100
CCNc1ccc(C(=O)OCC(=O)NC(=O)NCC(C)C)cc1[N+](=O)[O-] | 5 | 98 | -6 | -7 | 99 | . | . | .
COc1cc2cc(C(=O)O)[nH]c2c(OC)c1OC | 3 | 100 | -1 | 0 | 94 | . | . | .
O=C(Nc1nnc(-c2ccccc2Cl)s1)C1CCN(S(=O)(=O)c2ccc(Cl)cc2)CC1 | 0 | 100 | 0 | 1 | 140* | 101 | 0 | 101
O=C(Nc1ccc(OC(F)F)c(Cl)c1)c1cccc(OC(F)F)c1 | 27 | 151* | -10 | 6 | 106 | 113 | 6 | 107
CC(C)(C)NC(=O)COc1ccc(CNCc2cccnc2)cc1 | -10 | 71 | -7 | 1 | 56*[inhibitor] | 98 | -2 | 101
COc1ccc(/C=N/Nc2ccc(C(F)(F)F)cc2[N+](=O)[O-])cc1O | 0 | 102 | -3 | 2 | 131* | 103 | 4 | 99
COc1ccc(-c2cn3cccnc3n2)cc1NC(=O)c1cc(OC)c(OC)c(OC)c1 | -21 | 27*[inhibitor] | -7 | -37 | 20*[inhibitor] | 100 | -3 | 97
CS(=O)(=O)c1ccc2nc(NC(=O)CN3C(=O)C4CC=CCC4C3=O)sc2c1 (stereo unspecified) | 5 | 115 | 6 | -5 | 138* | 105 | -3 | 101
O=C(CSc1nc(-c2ccccc2)c(-c2ccccc2)[nH]1)NCC1CCCO1 (stereo unspecified) | -20 | 54*[inhibitor] | 1 | -22 | 93 | 98 | -8 | 95
CCc1ccc(-c2nc(CN3CCC(C(=O)N4CCN(c5ccccn5)CC4)CC3)c(C)o2)cc1 | . | . | -5 | 13 | . | . | . | .
Cc1c([N+](=O)[O-])c(C/C=N/O)nn1C | -1 | 97 | -5 | -4 | 101 | . | . | .
Cc1ccnc(NC(=S)NC(=O)c2cncc(Br)c2)c1 | -2 | 105 | -7 | 1 | 106 | . | . | .
COc1cccc(C(=O)Nc2cc(NC(=O)c3cccs3)ccc2C)c1OC | 24* | 106 | -10 | -21 | 109 | 104 | 4 | 105
CC(=O)Nc1ccc(NC(=S)NC(=O)/C=C/c2ccco2)cc1 | -12 | 16*[inhibitor] | -14 | -20 | 40*[inhibitor] | 101 | -2 | 100
CCN1CCN(CCC(=O)Nc2cc(OC)cc(OC)c2)CC1 | 15 | 113 | -1 | 4 | 107 | . | . | .
CCN1CCN(Cc2ccc(NC(=O)c3cc(NC(=O)c4cc5cccc(OC)c5o4)cc(OC)c3)cc2C(F)(F)F)CC1 | 158* | 148* | -152 | . | 124* | 251* | 93* | 111
Cc1ccc(S(=O)(=O)N(C)C)cc1N | 1 | 98 | -2 | -3 | 104 | . | . | .
COc1cc(NS(=O)(=O)c2ccc(NC(=S)NC(=O)C(C)(C)C)cc2)nc(OC)n1 | -23 | 51 | -1 | -46 | 38*[inhibitor] | 98 | 0 | 105
Cc1ccc2nc(N(CCCN(C)C)C(=O)c3ccc(Br)s3)sc2c1 | 35 | 169* | -28 | 15 | 102 | 166 | 29 | 108
O=[N+]([O-])c1cccc(-c2nnnn2-c2cccc(F)c2)c1 | . | . | 0 | . | . | . | . | .
CCOC(=O)c1cc(CC)sc1NC(=O)c1cc(OC)c(OC)c(OC)c1 | 15 | 141* | 4 | 1 | 119 | 105 | -7 | 100
CCOc1ccc(S(=O)(=O)NCCC(=O)OCC(=O)c2ccc[nH]2)cc1 | 4 | 97 | -10 | -13 | 109 | . | . | .
CCOC(=O)c1cc(-c2ccccc2)sc1NC(=O)C(C)N1C(=O)c2ccccc2C1=O (stereo unspecified) | 0 | 105 | -5 | -5 | 136* | 97 | -3 | 106
CC(C)CC(NC(=O)CC12CC3CC(CC(C3)C1)C2)C(=O)NC1=NCCS1 (stereo unspecified) | 5 | 111 | -12 | -32 | 107 | . | . | .
SMILES | MEKK2 mut-MEK5 | MEKK2 WT-MEK5 | dFosB activator | DNA FID counter | MEKK3 PB1 HTS | MEKK2wt confirm | MEKK2mut-MEK5 | MEKK3-MEK5 inh
Cc1ccc(Cl)cc1NC(=O)COC(=O)CCN1C(=O)C2CC=CCC2C1=O (stereo unspecified) | . | . | -5 | . | . | . | . | .
C/C(=N\Nc1nc(C)cc(-c2ccccc2)n1)c1ccccc1 | 1 | 106 | 0 | -17 | 95 | . | . | .
O=S1(=O)c2c(F)cccc2O[C@@H](COCc2ccccc2)CN1CCc1ccc(F)cc1 | . | . | -2 | . | . | . | . | .
COc1ccc(/C=N/NC(=O)CCn2cnc(-c3ccccc3)c2-c2ccccc2)cc1OC | 0 | 98 | -17 | -25 | 64*[inhibitor] | 75 | -15 | 72
CCN1CCN(C(c2ccccc2)c2nnnn2Cc2ccccc2)CC1 (stereo unspecified) | 9 | 139* | -14 | 9 | 144* | 114 | 17 | 108
COc1cccc(O)c1CN1CCC(C(=O)Nc2ccc(Oc3cccnc3)cc2)CC1 | 11 | 114 | -9 | 16 | 101 | . | . | .
Cc1cccc(/C=C/C(=O)c2ccc(NC3=NCCCS3)cc2)c1 | 23 | 125 | 13 | 5 | 100 | . | . | .
CC(=O)CN1Cc2ccccc2/C1=N\C(=O)Nc1ccccc1 | -9 | 86 | -5 | 4 | 77*[inhibitor] | 101 | -6 | 101
CNc1ccc(OC(F)F)cc1C(=O)c1ccccc1 | -31 | -2.0*[inhibitor] | -5 | -1 | 1.0*[inhibitor] | 104 | 0 | 102
C=C1CCN([C@H](C(=O)NCc2ccccc2)C(C)C)S(=O)(=O)c2ccccc21 | -6 | 87 | -6 | . | 94 | . | . | .
CCn1c(SCC(=O)NNC(=S)Nc2ccc(C)cc2)nnc1-c1ccc(Cl)cc1 | 1 | 111 | 8 | -37 | 134* | 97 | 0 | 106
COc1ccc(NC(=O)c2ccc3c(=O)n(-c4ccc(OC)cc4OC)c(=S)[nH]c3c2)c(OC)c1 | -2 | 99 | 1 | 10 | 108 | . | . | .
Cc1oc(-c2ccc(Cl)cc2)nc1CN1CCC(C(=O)NCc2cccs2)CC1 | 6 | 126 | -2 | 18 | 116 | . | . | .
Brc1ccc(-c2nnc(-c3cccnc3)c3conc23)cc1 | -5 | 78 | . | 1 | 80*[inhibitor] | 99 | 1 | 102
CC(CCc1ccccc1)NS(=O)(=O)c1ccccc1Cl (stereo unspecified) | 7 | 96 | -10 | -23 | 97 | . | . | .
COc1cc(CN(C(=S)NCC(=O)NC2CC2)C2CCCC2)cc(OC)c1OC | -2 | 103 | 3 | -30 | 100 | . | . | .
CN(C)CCN1CCc2ccccc21 | 11 | 144* | -2 | 7 | 100 | 152 | 38 | 97
CCOc1ccc(S(=O)(=O)NCCC(=O)OCC(=O)Nc2cc(C)on2)cc1 | -41 | 48 | 1 | -16 | 58 | . | . | .
